# In paper PMC7862700, “An all-to-all approach to the identification of sequence-specific readers for epigenetic DNA modifications on cytosine”:
# Tests used:
# Experiment in all cases: DAPPL (digital affinity profiling via proximity ligation, sequencing); 10 mM Tris-HCl pH 7.5, 50 mM NaCl, 1 mM DTT, 4% glycerol, room temperature, 30 min; GST-TFs on glutathione beads, 16-mer random dsDNA library, 0.1% formaldehyde crosslink after washing; high values mean tight binding
# FLI1 = biological target: T1, FLI1 (Homo sapiens, UniProt Q01543 1-452); conditions: protein: recombinant; tags: N-terminal GST; dsDNA, one strand shown
# T1 sequence: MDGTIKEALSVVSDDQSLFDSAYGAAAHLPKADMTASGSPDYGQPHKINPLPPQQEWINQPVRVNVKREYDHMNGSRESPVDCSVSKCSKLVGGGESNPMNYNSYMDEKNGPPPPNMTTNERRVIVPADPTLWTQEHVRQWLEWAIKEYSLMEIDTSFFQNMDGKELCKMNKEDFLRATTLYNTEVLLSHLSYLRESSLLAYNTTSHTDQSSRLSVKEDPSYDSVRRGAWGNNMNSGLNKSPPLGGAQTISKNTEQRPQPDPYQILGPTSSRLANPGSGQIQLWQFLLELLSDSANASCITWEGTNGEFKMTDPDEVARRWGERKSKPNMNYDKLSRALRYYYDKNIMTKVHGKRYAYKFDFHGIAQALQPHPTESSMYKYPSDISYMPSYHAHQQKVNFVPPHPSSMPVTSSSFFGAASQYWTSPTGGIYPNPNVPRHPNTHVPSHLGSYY
# How it was run: (§1)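 GST fusions of human transcription factors were expressed in yeast and captured with glutathione beads. Once given DNA barcodes and pooled alongside a tag-only sample, they were incubated for 30 min at room temperature with 200 nmole of a random double-stranded 16-mer DNA library in Tris/NaCl/DTT/glycerol buffer, then washed, crosslinked (0.1% formaldehyde), proximity-ligated, PCR-amplified and sequenced on an Illumina NextSeq500. The binding signal of each hexamer is its read frequency for a factor divided by its frequency for the tag-only sample.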
# ELK1 = biological target: T2, ELK1 (Homo sapiens, UniProt P19419 1-428); conditions: protein: recombinant; tags: N-terminal GST; dsDNA, one strand shown
# T2 sequence: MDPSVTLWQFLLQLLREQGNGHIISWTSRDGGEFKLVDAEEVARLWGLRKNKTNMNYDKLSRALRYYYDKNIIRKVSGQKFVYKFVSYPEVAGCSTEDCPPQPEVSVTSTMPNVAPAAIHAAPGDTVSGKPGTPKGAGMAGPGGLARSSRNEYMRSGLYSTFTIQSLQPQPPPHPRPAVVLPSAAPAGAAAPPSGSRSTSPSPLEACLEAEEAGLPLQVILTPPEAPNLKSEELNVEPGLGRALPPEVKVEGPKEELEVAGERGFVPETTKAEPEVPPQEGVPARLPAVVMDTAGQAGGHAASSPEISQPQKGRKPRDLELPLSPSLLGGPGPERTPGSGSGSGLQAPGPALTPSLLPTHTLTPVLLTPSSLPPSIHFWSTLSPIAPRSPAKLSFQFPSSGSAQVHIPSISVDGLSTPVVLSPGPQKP
# How it was run: as §1
# GABPA = biological target: T3, GABPA (Homo sapiens, UniProt Q06546 1-454); conditions: protein: recombinant; tags: N-terminal GST; dsDNA, one strand shown
# T3 sequence: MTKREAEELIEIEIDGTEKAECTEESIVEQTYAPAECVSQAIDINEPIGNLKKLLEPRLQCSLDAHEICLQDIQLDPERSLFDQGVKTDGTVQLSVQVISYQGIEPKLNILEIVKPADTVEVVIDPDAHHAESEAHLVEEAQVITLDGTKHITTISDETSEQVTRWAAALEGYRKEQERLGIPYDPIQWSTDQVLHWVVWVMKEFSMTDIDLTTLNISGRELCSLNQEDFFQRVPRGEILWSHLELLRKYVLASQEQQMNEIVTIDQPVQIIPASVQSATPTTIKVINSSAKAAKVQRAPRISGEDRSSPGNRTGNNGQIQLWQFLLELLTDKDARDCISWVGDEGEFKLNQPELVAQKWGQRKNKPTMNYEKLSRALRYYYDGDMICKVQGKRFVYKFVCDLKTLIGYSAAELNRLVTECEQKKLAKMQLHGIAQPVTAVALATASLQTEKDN
# How it was run: as §1
# ERG = biological target: T4, ERG (Homo sapiens, UniProt P11308 1-479); conditions: protein: recombinant; tags: N-terminal GST; dsDNA, one strand shown
# T4 sequence: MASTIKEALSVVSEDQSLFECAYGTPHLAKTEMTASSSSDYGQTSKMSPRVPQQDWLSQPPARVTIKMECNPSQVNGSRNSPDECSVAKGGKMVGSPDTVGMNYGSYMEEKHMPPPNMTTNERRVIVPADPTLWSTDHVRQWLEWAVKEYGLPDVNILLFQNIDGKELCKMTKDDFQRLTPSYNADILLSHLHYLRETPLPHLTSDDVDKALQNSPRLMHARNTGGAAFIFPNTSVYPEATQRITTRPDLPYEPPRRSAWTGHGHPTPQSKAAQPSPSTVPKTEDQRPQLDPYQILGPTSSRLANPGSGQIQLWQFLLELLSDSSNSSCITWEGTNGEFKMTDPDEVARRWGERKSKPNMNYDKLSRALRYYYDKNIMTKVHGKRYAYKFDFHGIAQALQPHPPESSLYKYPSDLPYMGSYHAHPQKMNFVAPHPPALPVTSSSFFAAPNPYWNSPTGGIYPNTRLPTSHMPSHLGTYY
# How it was run: as §1
# ELF1 = ELF1 (Homo sapiens, UniProt P32519 1-619); conditions: protein: recombinant; tags: N-terminal GST; dsDNA, one strand shown
# ELF1, sequence (P32519 whole entry): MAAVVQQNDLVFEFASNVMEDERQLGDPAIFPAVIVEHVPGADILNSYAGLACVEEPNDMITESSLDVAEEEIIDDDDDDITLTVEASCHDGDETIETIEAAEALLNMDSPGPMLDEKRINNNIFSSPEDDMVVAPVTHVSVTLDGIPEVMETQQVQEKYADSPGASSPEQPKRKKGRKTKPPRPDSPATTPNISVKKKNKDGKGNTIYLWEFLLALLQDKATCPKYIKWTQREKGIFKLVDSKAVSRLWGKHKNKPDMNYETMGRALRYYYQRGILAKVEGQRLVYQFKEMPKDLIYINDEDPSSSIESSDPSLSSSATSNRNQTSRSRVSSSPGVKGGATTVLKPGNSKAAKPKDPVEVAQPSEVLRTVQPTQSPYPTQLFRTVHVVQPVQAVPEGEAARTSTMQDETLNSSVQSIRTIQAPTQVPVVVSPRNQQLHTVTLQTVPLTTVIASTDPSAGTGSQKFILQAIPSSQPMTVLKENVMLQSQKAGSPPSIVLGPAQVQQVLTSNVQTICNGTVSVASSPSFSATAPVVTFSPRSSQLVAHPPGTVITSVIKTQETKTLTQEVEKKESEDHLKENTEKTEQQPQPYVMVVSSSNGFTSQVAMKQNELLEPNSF
# How it was run: as §1
# EHF = biological target: T5, EHF (Homo sapiens, UniProt Q9NZC4 1-300); conditions: protein: recombinant; tags: N-terminal GST; dsDNA, one strand shown
# T5 sequence: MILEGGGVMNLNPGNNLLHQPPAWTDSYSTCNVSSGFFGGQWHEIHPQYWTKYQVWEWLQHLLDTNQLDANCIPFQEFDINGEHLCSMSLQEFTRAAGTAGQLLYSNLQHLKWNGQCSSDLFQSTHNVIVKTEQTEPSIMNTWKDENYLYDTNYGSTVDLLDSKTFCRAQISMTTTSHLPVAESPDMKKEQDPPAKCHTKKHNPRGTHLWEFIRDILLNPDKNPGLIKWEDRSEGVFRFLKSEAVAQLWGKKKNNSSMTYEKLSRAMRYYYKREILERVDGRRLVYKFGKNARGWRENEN
# How it was run: as §1
# SPI1 = SPI1 (Homo sapiens, UniProt P17947 1-270); conditions: protein: recombinant; tags: N-terminal GST; dsDNA, one strand shown
# How it was run: as §1
# SPIB = SPIB (Homo sapiens, UniProt Q01892 1-262); conditions: protein: recombinant; tags: N-terminal GST; dsDNA, one strand shown
# SPIB, sequence (Q01892 whole entry): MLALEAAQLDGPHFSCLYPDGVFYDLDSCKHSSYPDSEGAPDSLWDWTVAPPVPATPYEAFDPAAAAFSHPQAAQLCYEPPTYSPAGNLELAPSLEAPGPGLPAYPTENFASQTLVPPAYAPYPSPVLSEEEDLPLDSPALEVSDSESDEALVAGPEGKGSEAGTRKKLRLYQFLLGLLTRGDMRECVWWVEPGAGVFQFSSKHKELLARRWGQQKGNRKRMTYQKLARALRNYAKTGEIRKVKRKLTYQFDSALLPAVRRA
# How it was run: as §1
# ELK3 = biological target: T6, ELK3 (Homo sapiens, UniProt P41970 1-407); conditions: protein: recombinant; tags: N-terminal GST; dsDNA, one strand shown
# T6 sequence: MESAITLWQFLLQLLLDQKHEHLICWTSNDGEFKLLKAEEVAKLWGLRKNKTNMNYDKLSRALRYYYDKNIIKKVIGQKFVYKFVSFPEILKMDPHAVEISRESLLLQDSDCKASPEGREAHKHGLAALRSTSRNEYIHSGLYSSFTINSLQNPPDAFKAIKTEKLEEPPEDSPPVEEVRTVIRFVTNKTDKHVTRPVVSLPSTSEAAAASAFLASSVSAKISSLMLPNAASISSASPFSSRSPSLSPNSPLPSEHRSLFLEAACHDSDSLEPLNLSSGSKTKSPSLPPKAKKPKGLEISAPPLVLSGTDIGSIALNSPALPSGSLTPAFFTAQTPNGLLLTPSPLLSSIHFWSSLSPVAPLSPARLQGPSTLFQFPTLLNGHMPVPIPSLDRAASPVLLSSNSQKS
# How it was run: as §1
# FEV = biological target: T7, FEV (Homo sapiens, UniProt Q99581 1-238); conditions: protein: recombinant; tags: N-terminal GST; dsDNA, one strand shown
# T7 sequence: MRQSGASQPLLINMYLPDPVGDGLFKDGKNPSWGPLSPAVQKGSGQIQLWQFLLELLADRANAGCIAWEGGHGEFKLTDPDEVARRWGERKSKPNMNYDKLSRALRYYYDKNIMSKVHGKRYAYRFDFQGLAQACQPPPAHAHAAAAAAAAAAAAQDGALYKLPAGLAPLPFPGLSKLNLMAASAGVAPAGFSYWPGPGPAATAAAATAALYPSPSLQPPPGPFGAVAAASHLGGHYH
# How it was run: as §1
# ETV5 = ETV5 (Homo sapiens, UniProt P41161 1-510); conditions: protein: recombinant; tags: N-terminal GST; dsDNA, one strand shown
# ETV5, sequence (P41161 whole entry): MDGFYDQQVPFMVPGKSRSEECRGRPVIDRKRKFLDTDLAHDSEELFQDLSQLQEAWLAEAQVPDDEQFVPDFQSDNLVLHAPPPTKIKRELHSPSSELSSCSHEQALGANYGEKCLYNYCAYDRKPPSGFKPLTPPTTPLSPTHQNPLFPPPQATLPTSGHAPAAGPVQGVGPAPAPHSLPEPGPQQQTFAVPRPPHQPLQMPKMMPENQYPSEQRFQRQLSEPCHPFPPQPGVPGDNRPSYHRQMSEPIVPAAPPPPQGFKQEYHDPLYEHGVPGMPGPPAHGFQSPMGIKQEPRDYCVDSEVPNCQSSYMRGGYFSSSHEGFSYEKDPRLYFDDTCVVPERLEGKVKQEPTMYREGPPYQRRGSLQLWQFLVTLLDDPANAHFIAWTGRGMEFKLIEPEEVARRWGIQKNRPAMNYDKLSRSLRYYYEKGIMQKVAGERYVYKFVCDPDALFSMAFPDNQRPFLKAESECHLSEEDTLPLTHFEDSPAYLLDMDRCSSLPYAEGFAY
# How it was run: as §1
# HSF1 = HSF1 (Homo sapiens, UniProt Q00613 1-529); conditions: protein: recombinant; tags: N-terminal GST; chain copies: 3; dsDNA, one strand shown
# HSF1, sequence (Q00613 whole entry): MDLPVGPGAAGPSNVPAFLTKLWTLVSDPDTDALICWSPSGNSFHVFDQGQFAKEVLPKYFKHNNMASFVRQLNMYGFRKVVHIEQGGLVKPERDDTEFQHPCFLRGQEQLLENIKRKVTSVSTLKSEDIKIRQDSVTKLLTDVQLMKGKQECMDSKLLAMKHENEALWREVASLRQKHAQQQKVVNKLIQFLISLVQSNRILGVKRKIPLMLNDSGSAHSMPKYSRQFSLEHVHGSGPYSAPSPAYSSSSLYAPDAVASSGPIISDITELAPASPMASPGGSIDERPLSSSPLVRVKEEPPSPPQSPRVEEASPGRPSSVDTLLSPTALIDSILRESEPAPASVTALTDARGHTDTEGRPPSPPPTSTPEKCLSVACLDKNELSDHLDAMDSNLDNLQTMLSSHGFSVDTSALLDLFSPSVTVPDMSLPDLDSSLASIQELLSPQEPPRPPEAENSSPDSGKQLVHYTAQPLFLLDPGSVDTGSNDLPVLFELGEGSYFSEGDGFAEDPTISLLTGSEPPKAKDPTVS
# How it was run: as §1
# SPIC = biological target: T8, SPIC (Homo sapiens, UniProt Q8N5J4 1-248); conditions: protein: recombinant; tags: N-terminal GST; dsDNA, one strand shown
# T8 sequence: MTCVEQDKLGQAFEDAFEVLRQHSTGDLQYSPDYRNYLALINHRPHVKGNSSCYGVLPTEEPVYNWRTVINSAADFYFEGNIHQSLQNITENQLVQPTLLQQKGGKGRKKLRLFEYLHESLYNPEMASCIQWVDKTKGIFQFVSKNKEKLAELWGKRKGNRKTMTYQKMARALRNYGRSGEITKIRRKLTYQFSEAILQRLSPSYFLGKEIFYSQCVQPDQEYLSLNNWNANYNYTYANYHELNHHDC
# How it was run: as §1
# ELF4 = ELF4 (Homo sapiens, UniProt Q99607 1-663); conditions: protein: recombinant; tags: N-terminal GST; dsDNA, one strand shown
# ELF4, sequence (Q99607 whole entry): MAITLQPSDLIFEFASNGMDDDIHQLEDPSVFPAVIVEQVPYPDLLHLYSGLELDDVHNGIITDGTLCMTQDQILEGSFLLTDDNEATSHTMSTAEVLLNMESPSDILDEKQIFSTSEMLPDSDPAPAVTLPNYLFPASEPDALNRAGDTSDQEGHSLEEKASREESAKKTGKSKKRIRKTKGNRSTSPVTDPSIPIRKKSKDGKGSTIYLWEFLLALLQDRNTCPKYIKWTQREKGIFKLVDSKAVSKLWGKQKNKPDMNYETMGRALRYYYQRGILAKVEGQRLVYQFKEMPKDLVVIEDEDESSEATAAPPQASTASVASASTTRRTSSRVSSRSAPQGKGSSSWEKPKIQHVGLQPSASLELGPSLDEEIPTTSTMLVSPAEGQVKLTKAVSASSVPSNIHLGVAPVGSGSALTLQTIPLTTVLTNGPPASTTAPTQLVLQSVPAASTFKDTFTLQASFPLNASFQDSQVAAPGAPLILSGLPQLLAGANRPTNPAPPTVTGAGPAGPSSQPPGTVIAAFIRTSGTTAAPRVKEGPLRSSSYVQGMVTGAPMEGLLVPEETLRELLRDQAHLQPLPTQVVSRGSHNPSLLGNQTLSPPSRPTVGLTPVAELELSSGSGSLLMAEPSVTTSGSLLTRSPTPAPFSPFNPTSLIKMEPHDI
# How it was run: as §1
# ELK4 = biological target: T9, ELK4 (Homo sapiens, UniProt P28324-2 1-405); conditions: protein: recombinant; tags: N-terminal GST; dsDNA, one strand shown
# T9 sequence: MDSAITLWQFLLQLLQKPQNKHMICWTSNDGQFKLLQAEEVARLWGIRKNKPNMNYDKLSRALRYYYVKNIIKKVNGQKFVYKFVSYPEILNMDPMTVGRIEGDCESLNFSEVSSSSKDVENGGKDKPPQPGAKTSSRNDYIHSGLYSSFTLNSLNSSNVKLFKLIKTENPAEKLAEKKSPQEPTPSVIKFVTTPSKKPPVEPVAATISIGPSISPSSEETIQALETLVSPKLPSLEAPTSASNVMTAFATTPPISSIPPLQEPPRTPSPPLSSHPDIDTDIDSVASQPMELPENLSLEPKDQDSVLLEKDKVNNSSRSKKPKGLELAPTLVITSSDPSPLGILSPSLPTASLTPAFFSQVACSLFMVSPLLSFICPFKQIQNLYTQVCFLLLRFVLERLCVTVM
# How it was run: as §1
# ETV2 = biological target: T10, ETV2 (Homo sapiens, UniProt O00321 1-342); conditions: protein: recombinant; tags: N-terminal GST; dsDNA, one strand shown
# T10 sequence: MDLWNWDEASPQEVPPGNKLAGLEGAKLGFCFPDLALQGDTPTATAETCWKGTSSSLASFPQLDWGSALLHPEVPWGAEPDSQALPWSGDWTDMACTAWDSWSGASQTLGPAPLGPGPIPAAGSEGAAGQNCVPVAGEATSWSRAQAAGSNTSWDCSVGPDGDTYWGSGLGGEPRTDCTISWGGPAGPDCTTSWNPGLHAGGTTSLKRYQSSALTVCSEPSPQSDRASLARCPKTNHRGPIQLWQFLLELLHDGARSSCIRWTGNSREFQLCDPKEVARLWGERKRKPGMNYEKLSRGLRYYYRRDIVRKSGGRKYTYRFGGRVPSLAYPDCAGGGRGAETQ
# How it was run: as §1
# ELF3 = biological target: T11, ELF3 (Homo sapiens, UniProt P78545 1-371); conditions: protein: recombinant; tags: N-terminal GST; dsDNA, one strand shown
# T11 sequence: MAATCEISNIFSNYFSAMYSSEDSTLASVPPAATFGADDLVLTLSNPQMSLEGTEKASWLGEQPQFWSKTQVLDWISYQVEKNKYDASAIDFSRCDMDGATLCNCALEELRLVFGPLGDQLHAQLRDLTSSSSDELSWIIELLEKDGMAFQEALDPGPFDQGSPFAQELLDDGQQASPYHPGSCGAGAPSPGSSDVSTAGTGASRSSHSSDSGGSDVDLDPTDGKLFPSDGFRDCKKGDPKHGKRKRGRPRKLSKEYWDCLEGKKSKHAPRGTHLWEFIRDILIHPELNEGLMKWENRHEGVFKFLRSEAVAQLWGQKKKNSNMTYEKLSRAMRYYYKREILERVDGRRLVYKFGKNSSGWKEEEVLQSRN
# How it was run: as §1
# CRX = CRX (Homo sapiens, UniProt O43186 1-299); conditions: protein: recombinant; tags: N-terminal GST; dsDNA, one strand shown
# CRX, sequence (O43186 whole entry): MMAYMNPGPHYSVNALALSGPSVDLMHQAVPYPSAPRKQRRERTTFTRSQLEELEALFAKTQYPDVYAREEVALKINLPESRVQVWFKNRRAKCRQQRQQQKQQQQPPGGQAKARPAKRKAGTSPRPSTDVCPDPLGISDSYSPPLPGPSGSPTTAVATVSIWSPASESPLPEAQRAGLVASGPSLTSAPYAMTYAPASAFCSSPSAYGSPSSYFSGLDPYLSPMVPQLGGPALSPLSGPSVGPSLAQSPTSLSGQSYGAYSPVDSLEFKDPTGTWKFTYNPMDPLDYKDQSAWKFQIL
# How it was run: as §1
# ETV1 = ETV1 (Homo sapiens, UniProt P50549 1-477); conditions: protein: recombinant; tags: N-terminal GST; dsDNA, one strand shown
# ETV1, sequence (P50549 whole entry): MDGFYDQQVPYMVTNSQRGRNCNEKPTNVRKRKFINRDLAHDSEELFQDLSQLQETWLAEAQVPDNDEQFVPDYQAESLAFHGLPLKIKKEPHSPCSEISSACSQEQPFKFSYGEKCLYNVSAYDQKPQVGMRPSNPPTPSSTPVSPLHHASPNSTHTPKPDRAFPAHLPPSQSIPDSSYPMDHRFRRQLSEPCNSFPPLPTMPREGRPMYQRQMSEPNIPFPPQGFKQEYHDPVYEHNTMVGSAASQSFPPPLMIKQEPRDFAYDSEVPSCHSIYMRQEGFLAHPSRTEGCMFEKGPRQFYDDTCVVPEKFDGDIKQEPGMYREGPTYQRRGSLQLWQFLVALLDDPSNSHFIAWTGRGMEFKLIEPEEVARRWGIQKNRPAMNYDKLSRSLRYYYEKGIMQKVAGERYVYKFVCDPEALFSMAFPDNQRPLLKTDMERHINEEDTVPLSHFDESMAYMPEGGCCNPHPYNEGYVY
# How it was run: as §1
sequence,measurement,setting,value
TTTTGC,binding signal,FLI1,"1.51 fold enrichment (6-mer frequency, TF over GST control)"
same,binding signal,ELK1,"1.39 fold enrichment (6-mer frequency, TF over GST control)"
same,binding signal,GABPA,"1.38 fold enrichment (6-mer frequency, TF over GST control)"
same,binding signal,ERG,"1.26 fold enrichment (6-mer frequency, TF over GST control)"
same,binding signal,ELF1,"1.42 fold enrichment (6-mer frequency, TF over GST control)"
same,binding signal,EHF,"1.28 fold enrichment (6-mer frequency, TF over GST control)"
same,binding signal,SPI1,"1.43 fold enrichment (6-mer frequency, TF over GST control)"
same,binding signal,SPIB,"1.45 fold enrichment (6-mer frequency, TF over GST control)"
same,binding signal,ELK3,"1.42 fold enrichment (6-mer frequency, TF over GST control)"
same,binding signal,FEV,"1.3 fold enrichment (6-mer frequency, TF over GST control)"
same,binding signal,ETV5,"1.34 fold enrichment (6-mer frequency, TF over GST control)"
same,binding signal,HSF1,"1.36 fold enrichment (6-mer frequency, TF over GST control)"
same,binding signal,SPIC,"1.25 fold enrichment (6-mer frequency, TF over GST control)"
same,binding signal,ELF4,"1.42 fold enrichment (6-mer frequency, TF over GST control)"
same,binding signal,ELK4,"1.3 fold enrichment (6-mer frequency, TF over GST control)"
same,binding signal,ETV2,"1.53 fold enrichment (6-mer frequency, TF over GST control)"
same,binding signal,ELF3,"1.34 fold enrichment (6-mer frequency, TF over GST control)"
same,binding signal,CRX,"1.41 fold enrichment (6-mer frequency, TF over GST control)"
same,binding signal,ETV1,"1.34 fold enrichment (6-mer frequency, TF over GST control)"
